# Reference: PubChem BioAssay AID2685 (National Center for Advancing Translational Sciences (NCATS), 2010)
# Among all 320,000 compounds or so, about 2,100 (0.66%) were called active. Not shown: some 53% with an inconclusive outcome. This is one part of a sample in which actives are shown more often than they occur. Calls follow the shape of the dose curve; as a rule, active = well fitted inhibition curve with a large enough effect in the signal ratio, with a control signal flat (not every such curve was filed as active); inconclusive = small, poorly fitted or top-dose-only effect, or effect the other way, or a change in a side signal; inactive = flat fitted curve, though single readings scatter; the % refers to the signal ratio.
# Test: qHTS Assay for Lipid Storage Modulators in Drosophila S3 Cells;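 as to cell number change: cells counted by Cell Tracker Red CMTPX staining in the red channel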; as to lipid storage change, negative = inhibition: % is scaled to controls: 0 for no effect and ±100 for the full control effect
# Details: BODIPY lipid droplet fluorescence, 18-24 h, cells fed with added oleic acid; cell number change: measured here: cell count max response; series mostly up to 46.1 µM; lipid storage change, negative = inhibition: at the top concentration
# In short: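 Laser-scanning cytometry quantifies lipid droplet accumulation (500–530 nm total intensity; droplet/cell object ratio) in oleic acid-fed (400 uM added) Drosophila S3 cells treated with a concentration series. 20 uM Triacsin C defined 100% inhibition.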
# Potency is read from the fitted curve at half-maximal effect.
Structure (SMILES),"lipid storage change, negative = inhibition",cell number change,outcome,Potency
CNc1snc(C)c1C(=O)OCC(=O)N(C)Cc1ccccc1,–,-17.1%,–,14.6 µM (active)
O=C(CCCc1ccccc1)NCCc1ccccc1,–,1.1%,inactive,–
COc1ccc([C@@H]2[C@@H]3C(=O)N(C(C)(C)C)C(=O)[C@@H]3[C@]3(C)C(=O)N(c4ccc(C(F)(F)F)cc4)C(=O)N23)cc1,-1.6% (inactive),14.7%,–,–
O=C(c1ccc([N+](=O)[O-])cc1)N1CCN(Cc2ccccc2)CC1,4.25% (inactive),11.4%,–,–
Cc1ccc(-c2nc(NC(=O)c3nn(C)cc3[N+](=O)[O-])sc2C)cc1,–,27.2%,inactive,–
CC(C)C(c1nnnn1Cc1ccco1)N1CCC(C(N)=O)CC1 (stereo not drawn),-0.139% (inactive),-12.1%,–,–
CN(c1cccc(NC(=O)CN(c2cccc(Cl)c2)S(=O)(=O)c2ccc(Cl)cc2)c1)S(C)(=O)=O,-27.1% (inactive),-18.4%,–,–
COc1ccccc1NNC(=O)c1cc(C(C)(C)C)nn1Cc1ccccc1,3.58% (inactive),13.3%,–,–
O=C(COC(=O)C1CCCN1C(=O)c1cccs1)Nc1ccc2c(c1)OCO2 (stereo not drawn),17.5% (inactive),11.1%,–,–
CCN(CC)C(=O)CC(c1ccc(F)cc1)c1ccco1 (stereo not drawn),2.63% (inactive),-17.4%,–,–
Cc1cccc(-c2nnc(SCC(=O)O)n2Cc2ccccc2)c1,6.73% (inactive),-0.739%,–,–
Cc1cccc(NC(=O)c2cc3c(=O)n4ccccc4nc3n(CC(C)C)c2=N)c1,4.83% (inactive),2.38%,–,–
O=S1(=O)CC/C(=N\O)c2ccccc21,5.13% (inactive),0.644%,–,–
COc1ccc(/C=C2\SC(=Nc3ccccc3)NC2=O)cc1,-17.6% (inactive),-6.61%,–,–
O=C(CS(=O)(=O)c1ccccc1)Nc1nnc(-c2cccs2)o1,–,3.1%,inactive,–
COc1ccc(C2C(C(=O)N3CCCCC3)CC(=O)N2c2ccc(OC)cc2)cc1 (stereo not drawn),20.1% (inactive),-20%,–,–
O=C1c2cccc3c(N4CCCCC4)ccc(c23)C(=O)N1c1ccccn1,22% (inactive),12.6%,–,–
COc1cc(COC(=O)c2cnc(C)cn2)c(OC)cc1Br,–,4.62%,–,0.517 µM (active)
O=C(NCCc1ccccc1)C(=O)NN=C1CCCC1,–,6%,–,29.1 µM (active)
COc1ccc(C(=O)N/C(=C\c2cn(C)c3ccccc23)C(=O)N2CCOCC2)cc1OC,–,9.92%,–,23.1 µM (active)
CC(C)N(Cc1ccccc1)S(=O)(=O)c1cccs1,–,–,inactive,–
O=C1CC(c2ccco2)CC(O)=C1C=Nc1cc(Cl)ccc1Cl (stereo not drawn),3.89% (inactive),10.5%,–,–
CC(C)NC(=O)c1ccc(OC2CSC2)cc1,-7.18% (inactive),2.39%,–,–
COC(=O)c1oc(-c2ccc(Cl)cc2)nc1C,-2.09% (inactive),-10.5%,–,–

Structure (SMILES),"lipid storage change, negative = inhibition",cell number change,outcome,Potency
Cc1ccc(C(=O)NCC(=O)OCC(=O)Nc2ccc(Cl)cn2)cc1,–,-28.4%,–,3.66 µM (active)
COCCCNC(=S)Nc1ccc2nc(N3CCOCC3)cc(C)c2c1,–,0.741%,inactive,–
O=C(CN1CCC(O)CC1)N1c2ccccc2C=Cc2ccccc21,-0.597% (inactive),5.26%,–,–
COc1ccccc1C(=O)NCCC(=O)NCC1COc2ccccc2O1 (stereo not drawn),–,-11.7%,–,20.6 µM (active)
COCCn1c(=O)[nH]c2cc(C(=O)NCCN3CCN(c4ccccc4F)CC3)ccc2c1=O,-1.14% (inactive),-8.35%,–,–
COc1ccc(CC(=O)Nc2ccc(C(=O)Nc3ccccc3C(=O)O)cc2)cc1OC,–,17.1%,inactive,–
O=C(c1ccc(N2C(=O)C3CC=C(Cl)CC3C2=O)cc1)N1CCOCC1 (stereo not drawn),-4.16% (inactive),30%,–,–
COc1cccc2cc(C(=O)NCc3ccccc3Br)c(=O)oc12,9.42% (inactive),1.66%,–,–
Cn1nnnc1SCCNCc1ccccc1OCc1ccccc1,-2.39% (inactive),16.4%,–,–
C/C(=N\NS(=O)(=O)c1ccc([N+](=O)[O-])cc1)c1c[nH]c2ccccc12,–,-0.495%,inactive,–
C=CCN1c2ccccc2[C@]23C[C@@H](C(=O)OC)N=C2NC(C(=O)OC)=C(C(=O)OC)[C@H]13,7.18% (inactive),33.7%,–,–
Cc1ccc(S(=O)(=O)NNC2=NS(=O)(=O)c3ccccc32)c(C)c1,6.11% (inactive),-0.377%,–,–
COc1nc(OC)nc(N2CCC(C(=O)Nc3cccc4c3CCCC4)CC2)n1,20.9% (inactive),-6.45%,–,–
O=C(NCc1n[nH]c(=S)n1-c1ccccc1)c1ccc(S(=O)(=O)N2CCCCC2)cc1,–,–,inactive,–
O=C(O)c1cccc(NC(=O)C2CC(=O)N(Cc3ccccc3)C2)c1 (stereo not drawn),–,-0.647%,–,4.61 µM (active)
Cc1nc([N+](=O)[O-])c(SCC(N)=O)n1Cc1ccccc1,-0.96% (inactive),11.1%,–,–
NC(=O)CCCc1nc(-c2ccccc2Cl)no1,-1.99% (inactive),-20.4%,–,–
COc1ccc(-c2cc(C(=O)N3CC4(C)CC3CC(C)(C)C4)no2)cc1OC (stereo not drawn),20.3% (inactive),-3.22%,–,–
O=[N+]([O-])c1cccc(S(=O)(=O)N/N=C\c2ccc3c(c2)OCO3)c1,-28.7% (inactive),-21.8%,–,–
O=C(c1cc(C2CC2)nn1-c1ccccc1)N1CCN(S(=O)(=O)c2cccc(F)c2)CC1,17.5% (inactive),16.5%,–,–
Cc1nc(CNC(=O)CC2C(=O)NCCN2Cc2ccc(F)cc2)cs1 (stereo not drawn),-3.08% (inactive),20.2%,–,–
CCOc1ccc(/C=C2\SC(=S)N(CCC(=O)Nc3ccc(C(=O)O)cc3)C2=O)cc1,-6.54% (inactive),8.29%,–,–
O=[N+]([O-])c1cccc(S(=O)(=O)N/N=C/c2ccc(O)cc2)c1,-15% (inactive),–,–,–
COC(=O)CCN(C(=O)c1cccc(OC(C)=O)c1)c1ccccn1,–,-22.7%,–,25.9 µM (active)

Structure (SMILES),"lipid storage change, negative = inhibition",cell number change,outcome,Potency
O=C(NCc1cccnc1)C1CCCN(Cc2cnn(-c3ccccc3)c2-n2cccc2)C1 (stereo not drawn),0.331% (inactive),-3.38%,–,–
CC(C)Nc1nc(NC(C)C)nc(Nn2cnnc2)n1,–,-7.52%,inactive,–
Cn1c(/N=C/c2c[nH]c3ccccc23)nc2ccccc21,3.33% (inactive),-13.5%,–,–
N#CC(C(=O)NC1CCCCC1)=C1CCCCC1,0.277% (inactive),0.427%,–,–
CCn1cnc2c1c(=O)n(CC(=O)OC(C)C(N)=O)c(=O)n2Cc1ccccc1 (stereo not drawn),-5.23% (inactive),10.8%,–,–
CCOC(=O)Cc1csc(SCC(=O)NC(C)C23CC4CC(CC(C4)C2)C3)n1 (stereo not drawn),–,5.41%,–,1.64 µM (active)
CN(C(=O)CSc1nc2sc3c(c2c(=O)n1C)CCC3)C1CCS(=O)(=O)C1 (stereo not drawn),0.0094% (inactive),-5.19%,–,–
CC1CCN(c2cc(C#N)c(C#N)cc2[N+](=O)[O-])CC1,–,0.344%,–,23.1 µM (active)
COc1ccc([N+](=O)[O-])cc1NC(=O)c1cccs1,10.1% (inactive),–,–,–
CC(=O)Nc1cc2cc(NS(=O)(=O)c3ccc(Cl)cc3)ccc2oc1=O,-0.0147% (inactive),9.39%,–,–
CCCCN(C)CCn1c(=S)[nH]c2cc(OCC)c(OCC)cc2c1=O,1.86% (inactive),5.41%,–,–
C=CCNC(=O)NC(=O)COC(=O)/C(C#N)=C/c1cc(C)n(CC(C)C)c1C,–,19.6%,inactive,–
COc1ccc(N(CC(=O)NCc2ccc3c(c2)OCO3)C(=O)c2csnn2)cc1,–,-14.1%,–,1.16 µM (active)
COc1ccc(S(=O)(=O)N2CCCCCC2)cc1C(=O)Nc1ccc(C)cn1,–,–,inactive,–
CCOCCCNC(=O)c1c(-c2ccccc2)noc1C,–,-15.4%,–,20.6 µM (active)
CS(=O)(=O)NCCCNc1ccc(C(F)(F)F)cc1[N+](=O)[O-],-1.44% (inactive),2.05%,–,–
O=C(Nc1ccc(Cl)c(Cl)c1)Nc1ccon1,–,–,–,10 µM (active)
COc1cccc2c1cc1c(=O)n(CC(=O)NC3CCCCC3)nc(C)n12,7.54% (inactive),-12.9%,–,–
O=C(CCCN1C(=O)/C(=C/c2cccs2)SC1=S)NNC(=O)c1ccccc1O,–,-24.1%,–,6.51 µM (active)
CCCCOC(=O)C1C2C=CC3(CN(CCc4ccccc4)C(=O)C13)O2 (stereo not drawn),–,-8.47%,inactive,–
Cc1ccccc1S(=O)(=O)Cc1ccc(C(=O)NC2CCCCC2C)o1 (stereo not drawn),–,–,inactive,–
Cc1ccc(NC(=O)CCC(=O)OCCCC(F)(F)C(F)(F)F)cc1,-0.336% (inactive),-12.9%,–,–
Cc1ccc(S(=O)(=O)N2CCC(C(=O)NCc3ccncc3)CC2)cc1,–,12.7%,–,18.4 µM (active)
CC(=O)C1=C(O)C(=O)N(CCc2c[nH]c3ccccc23)C1c1ccc(O)cc1 (stereo not drawn),-9.82% (inactive),-2.81%,–,–

Structure (SMILES),"lipid storage change, negative = inhibition",cell number change,outcome,Potency
Cc1ccc(OCC(=O)N2CCCC(CO)(CCOc3ccccc3)C2)cc1 (stereo not drawn),–,13.9%,–,14.6 µM (active)
COc1ccc(NC(=S)N(CCc2nc3cc(C)c(C)cc3[nH]2)Cc2cccnc2)cc1,–,–,inactive,–
Nc1c(C(=O)O)sc2nc(-c3ccccc3)cc(-c3ccc(Cl)cc3)c12,-5.56% (inactive),-6.59%,–,–
O=C(O)c1cccnc1NC1CCCC1,–,-16%,–,20.6 µM (active)
CC(C)(C)C(=O)NCCN1C(=O)S/C(=C\c2ccc([N+](=O)[O-])cc2)C1=O,–,-4.32%,–,11.6 µM (active)
O=C(CCc1nc2ccccc2c(=O)[nH]1)NCCN1C(=O)S/C(=C\c2ccc(Cl)cc2Cl)C1=O,-29.4% (inactive),1.43%,–,–
O=C(c1ccccc1)N1N=C(c2ccco2)CC1c1cccs1 (stereo not drawn),-0.755% (inactive),16.1%,–,–
O=C(NCCN1CCCCC1)Nc1cccc(F)c1,15.7% (inactive),-5.7%,–,–
COCCn1c(SCC(=O)Nc2ccc3c(c2)OCCO3)nnc1C(C)C,14% (inactive),15.8%,–,–
O=C1OCCC1Sc1nnc(-c2ccc(Br)cc2)o1 (stereo not drawn),5.68% (inactive),7.55%,–,–
COc1ccc(-c2cc(=O)c(C(=O)c3ccc(C)cc3)n[nH]2)cc1,2.45% (inactive),14%,–,–
O=C(CSc1ncnc2nc[nH]c12)c1ccc(Cl)cc1,4.43% (inactive),-11.7%,–,–
CCN1C(=O)[C@@H]2[C@@H](c3ccc(-c4ccc(F)cc4)cc3)N3CCC[C@@]3(C(=O)OC)[C@@H]2C1=O,–,-18.3%,inactive,–
Cc1cccc(NCc2ccc(Br)cc2)n1,6.89% (inactive),-13.5%,–,–
COc1ccccc1NC(=O)N1CCCC(CNC(=O)c2ccccc2Cl)C1 (stereo not drawn),–,21.5%,inactive,–
O=C(/C=C/c1ccccc1)NC(NC(=S)Nc1cc(Cl)ccc1Cl)C(Cl)(Cl)Cl (stereo not drawn),–,-23.7%,–,16.4 µM (active)
CN(C)c1cccc(C(=O)Nc2nc3ccccc3[nH]2)c1,–,-3.6%,–,14.6 µM (active)
Cc1nnsc1S(=O)c1ccccc1Cl (stereo not drawn),14.1% (inactive),-9.44%,–,–
COC(C[C@H](O)[C@H](C)[C@H](O)COCc1ccccc1)OC,-0.509% (inactive),11.5%,–,–
COc1cccc(NC(=S)N2CCN(C)CC2)c1,-6.39% (inactive),-7.43%,–,–
O=C(Sc1cccc2cccnc12)c1ccccc1Br,–,4.44%,–,7.31 µM (active)
CN1CCN(C2=NC(=O)/C(=C/c3ccccc3OS(=O)(=O)c3ccccc3)S2)CC1,-11.1% (inactive),6.94%,–,–
Cc1ccc(CSCCNS(=O)(=O)c2ccc([N+](=O)[O-])cc2)cc1,15.8% (inactive),–,–,–
COc1ccc(C2CC(C(F)(F)F)n3nc(C(=O)O)cc3N2)cc1OC (stereo not drawn),–,20.6%,inactive,–
